# ATXN2 expr inh – Primary qHTS for Inhibitors of ATXN expression | HEK-293 ATXN2-luciferase reporter, luminescence, 24 h | Potency, µM (top dose mostly 57 µM), without a hit: at the top dose activity change, negative = inhibition, usual class: inhibitors | 360,000 tested, 0.72% active | AID 1745845, 2022; further: on the % scale 0 is the no-effect control and ±100 the full control effect; nearly all actives have a fitted effect of over 55% in size
#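 qHTS (up to 57 uM final) was run with 24 h compound exposure of reporter cells at 37 °C. Each well was multiplexed: SteadyGlo luminescence measured ATXN2-luciferase expression after a fluorogenic Gly-Phe-AFC viability readout (25 uM final).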
# TGFb SMAD3 inh – qHTS for Inhibitors of TGF-b. 410,000 tested, 1.2% active. HepG2 CAGA-GFP TGF-b/SMAD3 reporter, GFP fluorescence, 18 h; TGF-beta stimulated, 500 pg/mL final. AID 588855, 2011. Potency, µM (doses to about 46.1 µM), inactives show at the top dose activity, negative = inhibition, usual class: inhibitors; further: on the % scale 0 is the no-effect control and ±100 the full control effect; nearly all actives have a fitted effect of over 65% in size
#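 GFP signal (ex488/em500-530) from TGF-beta-stimulated HEPG2 CAGA-GFP cells, 500 pg/mL final, 18 h at 37 degrees C in DMEM plus 1% FBS, normalized to unstimulated and DMSO-stimulated controls.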
# ATXN viability – Viability Counterscreen for Primary qHTS for Inhibitors of ATXN expression. S2 cells (HEK-293 line with an ATXN2-luciferase reporter) viability, CellTiter-Fluor protease fluorescence, 24 h. Potency, µM (titrated, usually from 56.7 µM), usual class: cytotoxic. 400,000 tested, 0.49% active; further: nearly all actives have a fitted effect of over 40% in size
# HepG2 viability – qHTS for Inhibitors of TGF-b: Cytotox Counterscreen; HepG2 CAGA-GFP viability, ATP luminescence, 18 h; 410,000 tested, 0.76% active; Potency, µM (top dose mostly 46.1 µM), without a hit: top-dose activity change, negative = cytotoxicity, most hits filed as cytotoxic; AID 588856, 2011
#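 CellTiter-Glo luminescence gave cytotoxicity after 18 hours at 37 degrees C. The cells were HepG2 CAGA-GFP in 1% FBS DMEM, stimulated with 500 pg/mL TGF-beta after compound addition. %Activity was normalised to no-cell wells (complete cell-killing) and DMSO (no toxicity), and curves were fitted and classified.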
# Anesthetic bind – qHTS Assay for Identification of Novel General Anesthetics. Potency, µM (highest dose often 77.5 µM), for the others: at the top dose activity change, negative = displacement, most hits filed as inhibitors. AID 485281, 2010. 350,000 tested, 0.074% active. Ferritin light chain (Equus caballus), P02791. apoferritin/1-aminoanthracene competitive binding, fluorescence; further: on the % scale 0 is the no-effect control and ±100 the full control effect; nearly all actives have a fitted effect of over 20% in size
# Target sequence (P02791 2-175 limits assumed): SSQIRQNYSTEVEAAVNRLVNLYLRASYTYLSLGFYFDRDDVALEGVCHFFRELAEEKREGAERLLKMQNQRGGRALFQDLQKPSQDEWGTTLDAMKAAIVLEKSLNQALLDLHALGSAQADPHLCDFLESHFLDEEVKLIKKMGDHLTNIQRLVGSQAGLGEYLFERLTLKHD
#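 Read-out: endpoint 1-AMA fluorescence, excitation 380 nm and emission 535 nm, after compounds sit 10 min at room temperature with 10 uM horse-spleen apoferritin in 50% saturated 1-AMA/PBS. Values come from four-parameter Hill fits.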
# The depositor's hits bear a star; i = inactive; ? = inconclusive; . = no result given; ! = not confirmed by another sample; [ ] = remark or other dose. Sampled rows, rich in hits. Any-hit rate of the full collection: about 2.4%. The call rests on the fitted dose curve; in most records, active means well fitted curve in the direction sought with a large enough effect; inconclusive means small, poorly fitted or top-dose-only effect, or another doubt; inactive means no such curve, though single readings can be large; an effect the other way counts as inactive or inconclusive. Potency means the concentration at half of the fitted maximal effect.
SMILES,ATXN2 expr inh,TGFb SMAD3 inh,ATXN viability,HepG2 viability,Anesthetic bind
CNc1ccc(Br)cc(C(=O)/C=C/c2cc(OC)ccc2OC)c1=O,?,16µM*,.,-80%,9%
Cc1cccc(N2C(=O)CCSC23C(=O)N(Cc2ccc(F)cc2)c2ccccc23)c1 (stereo not drawn),.,?,.,18µM*,-12%
COc1cccc(CNCCc2c[nH]c3ccccc23)c1OCc1ccccc1,?,?,i,11µM*,-12%
CC(=O)N1CCc2c(sc(NC(=O)C3CC3)c2-c2nc3ccccc3s2)C1,32µM*,?,?,-8%,-9%
CCN(CC)c1ccc(/C=C/c2nccc3ccccc23)cc1,.,162%,.,-55%,.
CN1C(=O)CC2(C=CC(=O)C=C2OC(=O)c2ccccc2)c2ccccc21 (stereo not drawn),.,-19%,.,-3%,-13%
Cc1cc(NC(=O)NC(=O)c2ccccc2NC(=O)CN)ccc1Oc1ncc(Br)cn1,-16%,?,?,-25%,.
NC(Cc1ccc(C(F)(F)F)cc1)c1csc(Nc2ccccn2)n1 (stereo not drawn),-26%,-6%,?,-42%,.
Cc1ccc(OCC(=O)c2cc(C)c(C)cc2C)c([N+](=O)[O-])n1,1%,11µM*,i,-32%,?
Cc1nc(C)c(-c2ccc(SCC(=O)Nc3cccc(Cl)c3C)nn2)s1,-1%,-10%,i,-2%,?
C[C@]12CC[C@H](O)C[C@@H]1CC[C@@H]1[C@@H]2CC[C@@]2(C)[C@H]1CCC(=O)[C@]21CCCO1,-2%,1%,i,-14%,.
c1ccc2c(c1)[nH]c1c(N3CCCC3)ncnc12,-25%,-10%,i,0%,2%
COc1cccc(OC)c1-c1cc(CCCc2cc(-c3c(OC)cccc3OC)nc3ccccc23)c2ccccc2n1,.,?,.,-107%,.
CCc1nc(CN2CCCC(C(=O)c3ccc4c5c(cccc35)CC4)C2)c(C)[nH]1 (stereo not drawn),-33%,?,i,-43%,-7%
CNCCOc1ccccc1C(C)(C)C,-7%,0%,i,-10%,-2%
CC(=O)Nc1ccc(C(=O)OCC(=O)N(c2ccccc2)C2CCS(=O)(=O)C2)cc1 (stereo not drawn),.,-4%,?,1%,.
CN(CC1CCCN(CCc2cccc(C(F)(F)F)c2)C1)C(=O)c1cc2ccccc2o1 (stereo not drawn),.,13µM*,?,-82%,?
O=C(Oc1cccc2cccnc12)c1ccc(Br)o1,-34%,6%,i,0%,-10%
C/C(CCN1CCCCc2nc(C)c(C)cc21)=N\OC[C@@H](O)COCc1ccco1,.,.,.,.,2%[15.3 µM]
Cc1ccc(C(=O)NCC(=O)OCC(=O)c2ccc3c(c2)NC(=O)CO3)cc1C,-19%,4%,i,3%,?
Cc1cccc(NC(=S)NCCSc2ccc(Cl)cc2)c1,-19%,?,i,2.5µM*,-5%
CN(Cc1ccccc1)C(=O)c1ccc(Nc2nc(C(N)Cc3ccccc3)cs2)nc1 (stereo not drawn),14µM*,?,16µM*,16µM*,.
O=C(Nc1ccccn1)c1onc2c1CCCC2,?,0%,i,5µM*,-11%
CCN(CC)S(=O)(=O)c1ccc(N/N=C/c2cccnc2)nc1,.,0%,i,-2%,-7%
CCN(CC)c1ccc(/C=C/c2ccc3ccccc3n2)cc1,.,2.5µM*,.,3.2µM*,.
SMILES,ATXN2 expr inh,TGFb SMAD3 inh,ATXN viability,HepG2 viability,Anesthetic bind
CN1CCN(C2Cc3ccc(F)cc3Sc3cc(F)c(Cl)cc32)CC1 (stereo not drawn),?,?,?,20µM*,.
CCc1ccc(OCC(=O)N(Cc2ccc(C)o2)C2CCS(=O)(=O)C2)cc1 (stereo not drawn),.,.,.,-4%,-3%
COC(CNC(=O)c1c[nH]c2ccc(S(=O)(=O)N3CCC4(CC3)OCCO4)cc2c1=O)OC,-3%,3.5µM*,i,-4%,-7%
CCN1C/C(=C/c2ccc(N3CCOCC3)cc2)C(=O)/C(=C/c2ccc(N3CCOCC3)cc2)C1,22µM*,7%,.,-40%,-4%
O=C(CN1C(=O)NC(Cc2c[nH]c3ccccc23)C1=O)Nc1cccc(S(=O)(=O)N2CCCCCC2)c1 (stereo not drawn),-20%,?,i,-47%,-2%
COc1cc(N2C(=O)C=CC2=O)ccc1N1C(=O)C=CC1=O,?,?,.,-103%,.
CCOC(=O)c1c(NC(=O)C(NCCN(C)C)c2ccccc2)sc2c1CCCC2 (stereo not drawn),28µM*,?,.,-105%,-3%
Cn1nnnc1Sc1ncnc2scc(-c3cccc(F)c3)c12,?,10µM*,?,-110%,.
COc1ccc(N=c2nc(-c3ccccc3)n(-c3ccc(C)cc3)s2)cc1,.,4µM*,.,-102%,.
CC#C[C@]1(O)CC[C@H]2[C@@H]3CCC4=CC(=O)CCC4=C3[C@@H](c3ccc(N(C)C)cc3)C[C@@]21C,15µM*!,0%,i,-23%,?
CC(NNC(=S)N1CCN(c2ccccn2)CC1)c1nccc2ccccc12 (stereo not drawn),?,?,11µM*,-12%,.
COC(=O)c1cccc(NS(=O)(=O)c2cccs2)c1C,27%,-1%,i,23%,-23%
C=CCc1cccc(/C=N/NC(=O)CCC(=O)Nc2ccc(C)cc2)c1O,14µM*,-42%,i,-39%,-1%
C#CCCCO/N=C1/C[C@@H](O)[C@@H](O)[C@@H]2[C@@H]3C(=O)N(Cc4ccc5c(c4)OCO5)C(=O)[C@H]3CC[C@H]12,.,.,.,.,2%[15.3 µM]
COc1ccc(CN2CCN(C(C)=O)CC2)cc1OC1CCN(C(=O)c2ccc3[nH]c(C)c(C)c3c2)CC1,.,.,i,.,.
Cc1nc2c(C(=O)NCCc3ccc(Cl)cc3)cnn2c(C)c1Cc1ccc(F)cc1,.,7.1µM*,.,-95%,4%
CCCC[C@H]1C2=C3[C@@H](CC(C(=O)OC)=C[C@@H](C(=O)OC)[C@H]3C(C)(C)C2=O)n2c(=O)n(C)c(=O)n21,.,-3%,.,-49%,-3%
O=C1OC(/C(=C\Nc2cc(Cl)ccc2O)[N+](=O)[O-])c2ccccc21 (stereo not drawn),-3%,-12%,i,-7%,-21%
O=C(Nc1ccc(Br)cc1)c1cccc(S(=O)(=O)Nc2ccc(Br)cc2)c1,.,.,.,.,-16%
